Measured values reported in PubChem BioAssay.
Calls of active or inactive are those of the source.

Columns and labels:
[1] = system: Plasmodium falciparum Sir2 (PF13_0152, Sir2A); experiment: pfSir2 binders on small-molecule microarrays, primary screen, biochemical, small-molecule microarray, 635 nm fluorescence (AID 1098); conditions: small-molecule microarray binding, fluorescence 635 nm; higher = more signal;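 further: score merges spot fluorescence intensity with its signal-to-noise ratio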
[2] = small-molecule microarray binders of probe aDKK1, primary screen, biochemical, biotinylated probe, 635/667 nm fluorescence (AID 1099); conditions: higher = more signal;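 further: score merges 667nm spot fluorescence with signal to noise across triplicate slides; reference of the scale not given here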
[3] = small-molecule microarray binders of probe aCHRDL2, primary screen, biochemical, biotinylated probe, 635/667 nm fluorescence (AID 1100); conditions: higher = more signal
[4] = splicing luciferase reporter signal modulators, primary screen, spliceosome inhibition project, cell-based, HEK293, splice +/- reporter (AID 1101); conditions: luminescence, 24 h, higher = more signal, called active from +8 up or from −8 down;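 further: HEK293 cells carrying a splicing-competent luciferase reporter gene; test concentration not given here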
[5] = target: Fibroblast growth factor 10 (Homo sapiens) (UniProt O15520); experiment: FGF10 binders on small-molecule microarrays, primary screen, biochemical, small-molecule microarray, 635 nm fluorescence (AID 1102); conditions: FGF10 binding, fluorescence 635 nm, higher = more signal
[6] = system: glycogen synthase kinase-3 (GSK3A per assay name; protocol says GSK3B); experiment: GSK3 binders on small-molecule microarrays, primary screen, biochemical, small-molecule microarray, 635 nm fluorescence, GSK3A (AID 1103); conditions: small-molecule microarray binding, fluorescence 635 nm; higher = more signal; further: the record names both GSK3A and GSK3B
[7] = target: Epidermal growth factor receptor (Homo sapiens) (UniProt P00533); experiment: EGFR binders on small-molecule microarrays, primary screen, biochemical, small-molecule microarray, 635 nm fluorescence (AID 1104); conditions: EGFR binding, higher = more signal;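 further: score merges 667 nm emission intensity with spot signal to noise over triplicate slides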
[8] = target: Follistatin-related protein 3 (Homo sapiens) (UniProt O95633); experiment: FSTL3 binders on small-molecule microarrays, primary screen, biochemical, small-molecule microarray, 635 nm fluorescence (AID 1105); conditions: FSTL3 binding, higher = more signal;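 further: score merges emission near 667 nm and signal to noise per printed spot across three slides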
[9] = target: Dickkopf-related protein 1 (Homo sapiens) (UniProt O94907); experiment: DKK1 binders on small-molecule microarrays, primary screen, biochemical, small-molecule microarray, 635 nm fluorescence scan (AID 1106); conditions: DKK1 binding, higher = more signal;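 further: score merges emission near 667 nm with signal to noise over three replicate slides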
[10] = system: Inhibin beta A chain (activin A); experiment: INHBA (activin A) binders on microarrays, primary screen, biochemical, small-molecule microarray, 635 nm fluorescence scan (AID 1107); conditions: small-molecule microarray binding, higher = more signal;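 further: mouse activin A protein probed at 4.33 µg/mL on printed slides; score merges bound-protein fluorescence near 667 nm with spot signal-to-noise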

Sequence of Fibroblast growth factor 10 (Homo sapiens) (O15520 whole entry, looked up): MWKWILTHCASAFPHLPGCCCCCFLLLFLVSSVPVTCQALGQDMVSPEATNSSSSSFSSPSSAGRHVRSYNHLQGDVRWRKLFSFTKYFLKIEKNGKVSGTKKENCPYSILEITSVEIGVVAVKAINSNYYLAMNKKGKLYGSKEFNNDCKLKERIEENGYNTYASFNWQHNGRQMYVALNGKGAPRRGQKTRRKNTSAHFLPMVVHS
Sequence of Dickkopf-related protein 1 (Homo sapiens) (O94907 whole entry, looked up): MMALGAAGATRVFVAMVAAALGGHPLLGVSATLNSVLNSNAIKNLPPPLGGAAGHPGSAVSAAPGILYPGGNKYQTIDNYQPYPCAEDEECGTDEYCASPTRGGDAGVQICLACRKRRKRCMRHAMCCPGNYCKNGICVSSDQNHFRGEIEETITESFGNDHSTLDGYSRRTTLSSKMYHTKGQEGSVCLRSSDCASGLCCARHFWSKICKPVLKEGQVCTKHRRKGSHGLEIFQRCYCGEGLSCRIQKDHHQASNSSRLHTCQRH
Sequence of Epidermal growth factor receptor (Homo sapiens) (P00533 whole entry, looked up): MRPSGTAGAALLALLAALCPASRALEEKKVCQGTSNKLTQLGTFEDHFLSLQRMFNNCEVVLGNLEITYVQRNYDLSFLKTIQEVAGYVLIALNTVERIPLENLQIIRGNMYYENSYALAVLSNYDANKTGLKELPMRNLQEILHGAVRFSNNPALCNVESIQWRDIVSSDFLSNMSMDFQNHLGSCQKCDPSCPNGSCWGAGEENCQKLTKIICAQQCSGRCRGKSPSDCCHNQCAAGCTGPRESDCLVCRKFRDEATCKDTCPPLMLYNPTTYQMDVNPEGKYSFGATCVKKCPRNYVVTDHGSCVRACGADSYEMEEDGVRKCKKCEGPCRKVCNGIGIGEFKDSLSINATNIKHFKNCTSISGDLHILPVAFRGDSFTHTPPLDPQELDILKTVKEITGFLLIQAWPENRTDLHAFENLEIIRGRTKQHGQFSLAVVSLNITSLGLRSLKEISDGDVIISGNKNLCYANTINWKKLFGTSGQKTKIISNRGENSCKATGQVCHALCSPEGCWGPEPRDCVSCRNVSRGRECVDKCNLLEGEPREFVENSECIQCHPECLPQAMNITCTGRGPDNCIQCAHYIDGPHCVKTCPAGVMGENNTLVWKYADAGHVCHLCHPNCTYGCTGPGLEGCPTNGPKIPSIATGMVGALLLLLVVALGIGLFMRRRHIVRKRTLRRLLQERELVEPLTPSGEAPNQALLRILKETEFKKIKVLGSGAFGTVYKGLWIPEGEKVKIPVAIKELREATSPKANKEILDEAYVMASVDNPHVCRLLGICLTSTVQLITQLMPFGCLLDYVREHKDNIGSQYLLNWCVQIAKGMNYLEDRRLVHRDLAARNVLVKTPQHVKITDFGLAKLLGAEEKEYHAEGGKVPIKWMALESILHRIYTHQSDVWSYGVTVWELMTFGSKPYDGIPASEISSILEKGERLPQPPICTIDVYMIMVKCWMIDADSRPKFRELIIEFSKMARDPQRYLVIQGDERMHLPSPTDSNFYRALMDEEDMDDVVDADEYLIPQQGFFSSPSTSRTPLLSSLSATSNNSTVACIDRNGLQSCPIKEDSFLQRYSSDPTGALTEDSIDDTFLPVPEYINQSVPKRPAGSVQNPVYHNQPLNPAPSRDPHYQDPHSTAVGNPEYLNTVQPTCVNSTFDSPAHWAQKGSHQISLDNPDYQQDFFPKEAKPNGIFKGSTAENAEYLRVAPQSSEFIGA
Sequence of Follistatin-related protein 3 (Homo sapiens) (O95633 whole entry, looked up): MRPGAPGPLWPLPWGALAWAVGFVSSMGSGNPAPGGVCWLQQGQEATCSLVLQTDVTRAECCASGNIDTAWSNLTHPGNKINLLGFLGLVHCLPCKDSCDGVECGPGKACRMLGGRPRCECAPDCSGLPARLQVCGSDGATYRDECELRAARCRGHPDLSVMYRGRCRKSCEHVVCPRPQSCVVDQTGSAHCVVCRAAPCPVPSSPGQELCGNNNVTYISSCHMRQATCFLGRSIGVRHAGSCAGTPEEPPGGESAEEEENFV

Row | Structure (SMILES) | composite z-score [1] | composite z-score [2] | composite z-score [3] | z-score [4] | composite z-score [5] | composite z-score [6] | composite z-score [7] | composite z-score [8] | composite z-score [9] | composite z-score [10]
1 | NC(=O)NCC#Cc1ccc2c(c1)[C@]1(C(=O)N2)[C@H](c2ccccc2OCCO)N2[C@H](c3ccccc3)[C@H](c3ccccc3)OC(=O)[C@H]2[C@@H]1C(=O)N1CCN(c2ncccn2)CC1 | 0.722 | 0.0815 | 0.542 | 0.222 (inactive) | 0.651 | 0.814 | 0.251 | 0.844 | 0.133 | 1.25
2 | C=C(CCCC)C(=O)CC[C@@H](OC(C)=O)c1ccccc1OCCO | 1.34 | -0.283 | -0.16 | 0.419 (inactive) | -0.675 | -1.31 | -1.36 | -1.06 | -0.376 | 0.857
3 | COc1ccc([Si](C)(C)[C@@H]2[C@@H](CC(=O)N(CCO)Cc3ccccc3)O[C@]3(C(=O)N(Cc4cccc(N5CCC5=O)c4)c4ccccc43)[C@H]2C)cc1 | 1.41 | -0.163 | -0.229 | -0.732 (inactive) | 1.07 | 0.583 | 0.475 | 0.875 | 0.313 | 0.552
4 | CCOC(=O)C1=C[C@@H](c2ccccc2)N(S(=O)(=O)c2ccc(C)cc2)[C@H]1c1ccc(F)cc1 | 0.873 | 0.362 | 0.573 | -0.162 (inactive) | 0.635 | 1.29 | 0.158 | 1.04 | 0.675 | 0.589
5 | Cc1ccc(S[C@]2(C(=O)NC(C)C)CC(=O)N(Cc3cc(C(F)(F)F)cc(C(F)(F)F)c3)[C@@H]2c2ccc(CO)cc2I)cc1 | -0.602 | 0.0628 | 0.892 | -0.181 (inactive) | -0.816 | -0.504 | -1.36 | -0.923 | -1.27 | -0.748
6 | COCCOC(=O)N1C(=O)[C@@]2(c3cc(C#CCNC(N)=O)ccc31)[C@H](C(=O)N1CCCCCCC1)[C@H]1C(=O)O[C@H](c3ccccc3)[C@H](c3ccccc3)N1[C@@H]2c1ccccc1OCCO | 0.733 | 1.46 | 0.734 | -0.12 (inactive) | 0.718 | 0.205 | 0.79 | 1.22 | 0.485 | 1.33
7 | C=CCC(OC(C)=O)[C@@H]1[C@@H](N(Cc2ccc(-c3cccc(C(F)(F)F)c3)o2)C(=O)Cc2ccc(F)cc2)c2cc(OCCCO)ccc2N1C(=O)c1ccc(-c2ccccc2)cc1 (stereo not given in full) | 0.18 | -0.0567 | 0.494 | -0.291 (inactive) | -0.204 | -0.847 | -0.736 | -0.198 | -0.0679 | 1.32
8 | CC(C)[Si](OCC[C@H]1O[C@]2(C(=O)N(Cc3ccccc3)c3ccccc32)[C@@H](C)[C@@H]1[Si](C)(C)O)(C(C)C)C(C)C | 0.54 | -0.0907 | -0.0768 | 0.467 (inactive) | -0.189 | -0.922 | -0.102 | -0.0398 | 0.0477 | 0.438
9 | C=CCC(OC(C)=O)[C@@H]1[C@@H](N(Cc2cccc3ccccc23)C(=O)c2ccc(C)cc2)c2cc(OCCCO)ccc2N1C(=O)c1ccc(-c2ccccc2)cc1 (stereo not given in full) | 0.451 | -0.0044 | 0.322 | -1.15 (inactive) | -0.162 | 0.0243 | 0.0513 | 0.268 | -0.133 | 1.08
10 | CO[C@@H]1COC(=O)CC=C[C@@H](C)[C@H](OC)COC(=O)CC=C[C@H]1C | 0.816 | -0.628 | -1.4 | 0.161 (inactive) | 0.262 | 0.103 | 0.346 | 0.953 | 1.84 | 1.8
11 | O=C1O[C@@H](c2ccccc2)[C@@H](c2ccccc2)N2[C@@H](c3ccc(OCCO)cc3)[C@]3(C(=O)Nc4ccc(C#CCCO)cc43)[C@@H](C(=O)N3CCN(c4ncccn4)CC3)[C@H]12 | 1.13 | 0.0868 | 0.319 | 0.952 (inactive) | 1.19 | 0.935 | 0.16 | 1.07 | 0.116 | 0.666
12 | C[C@H]1COC(=O)[C@H](Cc2ccccc2)NC(=O)[C@@H](C)COC(=O)[C@H](Cc2ccccc2)NC1=O | 0.692 | -0.165 | -0.563 | -1.67 (inactive) | 0.632 | 0.847 | 0.485 | 0.897 | 1.11 | -0.687
